Test results taken from PubChem BioAssay AID1159580 (chemical genetic matrix, 2015).
In all, about 5,500 compounds went through this assay and about 2,000 (36%) were called active. About 18% were inconclusive and are not listed. Rule as the data show it: active = normalized growth mostly below about 0.91 (no sharp cut-off); inconclusive = no clear call, values can overlap the other calls; inactive = mostly above about 0.92. Some of the results follow.

Test: chemical genetic growth profiling, strain panel (AID 1159580);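 also: tested at 20 µM; growth read once vehicle control cultures reached saturation at 30 °C; 1 = growth at the plate median or of vehicle wells; lower values mean less growth of the strain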
Settings: growth OD
[1] = S. cerevisiae deletion strains, locus YAL013W, strain DEP1, hits give low values
[2] = S. cerevisiae deletion strains, locus YDR150W, strain NUM1, hits give low values
[3] = S. cerevisiae deletion strains, locus YHR030C, strain SLT2, hits give low values
[4] = S. cerevisiae deletion strains, locus YJR075W, strain HOC1, hits give low values
[5] = S. cerevisiae deletion strains, locus YPL055C, strain LGE1, hits give low values
[6] = S. cerevisiae deletion strains, locus YPL241C, strain CIN2, hits give low values

Measured: normalized growth

CC(=O)Nc1ccc(S(=O)(=O)NC2Cc3ccccc3C2)cc1
inactive: [1] 1.01 | S. cerevisiae deletion strains, locus YBR229C, strain ROT2, hits give low values 1.01 | S. cerevisiae deletion strains, locus YDL101C, strain DUN1, hits give low values 0.98 | [2] 0.949 | S. cerevisiae deletion strains, locus YEL061C, strain CIN8, hits give low values 1.01 | S. cerevisiae deletion strains, locus YGR078C, strain PAC10, hits give low values 1 | [3] 1.06 | S. cerevisiae deletion strains, locus YHR087W, strain rtc3, hits give low values 1 | S. cerevisiae deletion strains, locus YJR043C, strain POL32, hits give low values 1 | [4] 0.996 | S. cerevisiae deletion strains, locus YKL190W, strain CNB1, hits give low values 1.01 | S. cerevisiae deletion strains, locus YLR039C, strain RIC1, hits give low values 1.04 | S. cerevisiae deletion strains, locus YLR058C, strain SHM2 (second series), hits give low values 1.01 | S. cerevisiae deletion strains, locus YLR085C, strain ARP6, hits give low values 1.05 | S. cerevisiae deletion strains, locus YLR262C, strain YPT6, hits give low values 1.03 | S. cerevisiae deletion strains, locus YML094W, strain GIM5, hits give low values 1.02 | S. cerevisiae deletion strains, locus YMR219W, strain ESC1, hits give low values 1.01 | S. cerevisiae deletion strains, locus YMR263W, strain SAP30, hits give low values 0.994 | S. cerevisiae deletion strains, locus YNL153C, strain GIM3, hits give low values 1.02 | S. cerevisiae deletion strains, locus YNL298W, strain CLA4 (second series), hits give low values 1.04 | S. cerevisiae deletion strains, locus YNL322C, strain KRE1, hits give low values 1.01 | S. cerevisiae deletion strains, locus YNR030W, strain Alg12, hits give low values 1.03 | S. cerevisiae deletion strains, locus YOL006C, strain TOP1, hits give low values 1.08 | [5] 0.966 | [6] 1.02 | S. cerevisiae deletion strains, locus YPR135W, strain CTF4, hits give low values 1.02 | S. cerevisiae strains, strain wild type, hits give low values 1.01

CCCCS(=N)(=O)CCC(N)C(=O)O (stereo not drawn)
inactive: [1] 0.993 | S. cerevisiae deletion strains, locus YAL021C, strain ccr4, hits give low values 0.983 | S. cerevisiae deletion strains, locus YAL026C, strain drs2, hits give low values 1 | S. cerevisiae deletion strains, locus YAL030W, strain snc1, hits give low values 0.997 | S. cerevisiae deletion strains, locus YAL040C, strain CLN3, hits give low values 0.993 | S. cerevisiae deletion strains, locus YBL061C, strain skt5, hits give low values 0.999 | S. cerevisiae deletion strains, locus YBR009C, strain hhf1, hits give low values 1.02 | S. cerevisiae deletion strains, locus YBR023C, strain chs3, hits give low values 0.997 | S. cerevisiae deletion strains, locus YBR171W, strain sec66, hits give low values 0.999 | S. cerevisiae deletion strains, locus YBR231C, strain swc5, hits give low values 0.998 | S. cerevisiae deletion strains, locus YBR279W, strain paf1, hits give low values 0.993 | S. cerevisiae deletion strains, locus YCL011C, strain gbp2, hits give low values 0.988 | S. cerevisiae deletion strains, locus YCL016C, strain dcc1, hits give low values 1 | S. cerevisiae deletion strains, locus YCL061C, strain MRC1 (second series), hits give low values 0.997 | S. cerevisiae deletion strains, locus YCL061C, strain MRC1, hits give low values 0.993 | S. cerevisiae deletion strains, locus YCL069W, strain vba3, hits give low values 0.992 | S. cerevisiae deletion strains, locus YCR088W, strain abp1, hits give low values 0.992 | S. cerevisiae deletion strains, locus YDL005C, strain med2, hits give low values 0.984 | S. cerevisiae deletion strains, locus YDL040C, strain nat1, hits give low values 0.994 | S. cerevisiae deletion strains, locus YDR001C, strain nth1, hits give low values 0.99 | S. cerevisiae deletion strains, locus YDR069C, strain doa4, hits give low values 1.01 | S. cerevisiae deletion strains, locus YDR137W, strain rgp1, hits give low values 0.973 | [2] 1.01 | S. cerevisiae deletion strains, locus YDR159W, strain sac3, hits give low values 1.02 | S. cerevisiae deletion strains, locus YDR195W, strain ref2 0.994 | S. cerevisiae deletion strains, locus YDR297W, strain sur2, hits give low values 0.993 | S. cerevisiae deletion strains, locus YDR334W, strain swr1, hits give low values 0.987 | S. cerevisiae deletion strains, locus YDR335W, strain msn5, hits give low values 0.99 | S. cerevisiae deletion strains, locus YDR363W, strain ESC2, hits give low values 0.992 | S. cerevisiae deletion strains, locus YDR392W, strain spt3, hits give low values 0.976 | S. cerevisiae deletion strains, locus YEL003W, strain gim4, hits give low values 0.994 | S. cerevisiae deletion strains, locus YEL037C, strain rad23, hits give low values 0.99 | S. cerevisiae deletion strains, locus YEL061C, strain CIN8 (second series), hits give low values 0.99 | S. cerevisiae deletion strains, locus YER002W, strain NOP16, hits give low values 0.979 | S. cerevisiae deletion strains, locus YER015W, strain faa2, hits give low values 0.996 | S. cerevisiae deletion strains, locus YER016W, strain bim1, hits give low values 0.996 | S. cerevisiae deletion strains, locus YER111C, strain swi4, hits give low values 0.983 | S. cerevisiae deletion strains, locus YER155C, strain BEM2 (second series), hits give low values 1.01 | S. cerevisiae deletion strains, locus YFR010W, strain ubp6, hits give low values 0.999 | S. cerevisiae deletion strains, locus YGL167C, strain pmr1, hits give low values 1 | S. cerevisiae deletion strains, locus YGL173C, strain kem1, hits give low values 1 | S. cerevisiae deletion strains, locus YGL227W, strain vid30, hits give low values 0.984 | S. cerevisiae deletion strains, locus YGL240W, strain doc1, hits give low values 1.01 | S. cerevisiae deletion strains, locus YGL253W, strain hxk2, hits give low values 1 | S. cerevisiae deletion strains, locus YGR229C, strain SMI1, hits give low values 0.955 | S. cerevisiae deletion strains, locus YHR013C, strain ard1, hits give low values 0.979 | S. cerevisiae deletion strains, locus YHR027C, strain rpn1, hits give low values 0.99 | [3] 0.981 | S. cerevisiae deletion strains, locus YHR079C, strain IRE1, hits give low values 0.98 | S. cerevisiae deletion strains, locus YHR142W, strain chs7, hits give low values 0.979 | S. cerevisiae deletion strains, locus YJL092W, strain hpr5, hits give low values 1 | S. cerevisiae deletion strains, locus YJL095W, strain BCK1 (second series), hits give low values 0.995 | S. cerevisiae deletion strains, locus YJL095W, strain BCK1, hits give low values 0.983 | S. cerevisiae deletion strains, locus YJL115W, strain asf1, hits give low values 0.996 | S. cerevisiae deletion strains, locus YJL129C, strain trk1, hits give low values 0.986 | S. cerevisiae deletion strains, locus YJL154C, strain vps35, hits give low values 0.993 | S. cerevisiae deletion strains, locus YJL164C, strain tpk1, hits give low values 0.996 | S. cerevisiae deletion strains, locus YJL166W, strain qcr8, hits give low values 1 | S. cerevisiae deletion strains, locus YJL187C, strain SWE1, hits give low values 0.994 | S. cerevisiae deletion strains, locus YJR066W, strain TOR1, hits give low values 0.9 | [4] 1 | S. cerevisiae deletion strains, locus YKL160W, strain elf1, hits give low values 0.997 | S. cerevisiae deletion strains, locus YKR026C, strain gcn3, hits give low values 0.986 | S. cerevisiae deletion strains, locus YKR091W, strain srl3, hits give low values 0.988 | S. cerevisiae deletion strains, locus YLL001W, strain dnm1, hits give low values 0.993 | S. cerevisiae deletion strains, locus YLL026W, hits give low values 0.993 | S. cerevisiae deletion strains, locus YLL041C, strain sdh2, hits give low values 0.988 | S. cerevisiae deletion strains, locus YLR027C, strain aat2, hits give low values 0.993 | S. cerevisiae deletion strains, locus YLR113W, strain HOG1, hits give low values 0.99 | S. cerevisiae deletion strains, locus YLR221C, strain rsa3, hits give low values 0.986 | S. cerevisiae deletion strains, locus YLR258W, strain gsy2, hits give low values 1 | S. cerevisiae deletion strains, locus YLR262C, strain YPT6 (second series), hits give low values 0.998 | S. cerevisiae deletion strains, locus YLR320W, strain mms22, hits give low values 0.99 | S. cerevisiae deletion strains, locus YLR342W, strain FKS1, hits give low values 0.993 | S. cerevisiae deletion strains, locus YLR357W, strain rsc2, hits give low values 1 | S. cerevisiae deletion strains, locus YLR370C, strain arc18, hits give low values 0.99 | S. cerevisiae deletion strains, locus YLR384C, strain iki3, hits give low values 1.01 | S. cerevisiae deletion strains, locus YML120C, strain ndi1, hits give low values 0.983 | S. cerevisiae deletion strains, locus YMR058W, strain fet3, hits give low values 0.999 | S. cerevisiae deletion strains, locus YMR125W, strain sto1, hits give low values 0.99 | S. cerevisiae deletion strains, locus YMR129W, hits give low values 0.959 | S. cerevisiae deletion strains, locus YMR205C, strain PFK2, hits give low values 1.02 | S. cerevisiae deletion strains, locus YMR231W, strain pep5, hits give low values 0.997 | S. cerevisiae deletion strains, locus YMR307W, strain GAS1, hits give low values 1.01 | S. cerevisiae deletion strains, locus YNL071W, strain lat1, hits give low values 0.982 | S. cerevisiae deletion strains, locus YNL128W, strain TEP1, hits give low values 0.991 | S. cerevisiae deletion strains, locus YNL175C, strain NOP13, hits give low values 0.97 | S. cerevisiae deletion strains, locus YNL183C, strain NPR1, hits give low values 0.929 | S. cerevisiae deletion strains, locus YNL197C, strain WHI3, hits give low values 0.94 | S. cerevisiae deletion strains, locus YNL209W, strain ssb2, hits give low values 0.991 | S. cerevisiae deletion strains, locus YNL224C, strain SQS1, hits give low values 0.986 | S. cerevisiae deletion strains, locus YNL248C, strain rpa49, hits give low values 0.991 | S. cerevisiae deletion strains, locus YNL322C, strain KRE1 (second series), hits give low values 0.998 | S. cerevisiae deletion strains, locus YNR049C, strain mso1, hits give low values 0.994 | S. cerevisiae deletion strains, locus YOR001W, strain rrp6, hits give low values 0.974 | S. cerevisiae deletion strains, locus YOR070C, strain gyp1, hits give low values 0.99 | S. cerevisiae deletion strains, locus YOR080W, strain dia2, hits give low values 0.99 | S. cerevisiae deletion strains, locus YOR083W, strain WHI5 (second series), hits give low values 0.95 | S. cerevisiae deletion strains, locus YOR083W, strain WHI5, hits give low values 1 | S. cerevisiae deletion strains, locus YOR106W, strain vam3, hits give low values 1.01 | S. cerevisiae deletion strains, locus YOR231W, strain MKK1, hits give low values 0.988 | S. cerevisiae deletion strains, locus YOR265W, strain rbl2, hits give low values 0.989 | S. cerevisiae deletion strains, locus YOR270C, strain vph1, hits give low values 0.99 | S. cerevisiae deletion strains, locus YOR290C, strain snf2, hits give low values 0.949 | S. cerevisiae deletion strains, locus YPL051W, strain arl3, hits give low values 0.992 | [5] 0.999 | S. cerevisiae deletion strains, locus YPL078C, strain atp4, hits give low values 0.994 | S. cerevisiae deletion strains, locus YPL106C, strain sse1, hits give low values 0.991 | S. cerevisiae deletion strains, locus YPL240C, strain hsp82, hits give low values 0.998 | [6] 0.998 | S. cerevisiae deletion strains, locus YPL256C, strain CLN2, hits give low values 0.988
